Records with an inconclusive call do not appear. A call without a number means that no potency is given here. More than one record can exist for a structure, and the calls need not agree. Calls of active or inactive are those of the source. The call rests on the fitted dose curve; in most records, active means well fitted curve in the direction sought with a large enough effect; inconclusive means small, poorly fitted or top-dose-only effect, or another doubt; inactive means no such curve, though single readings can be large; an effect the other way counts as inactive or inconclusive.
How the values were obtained:
[1] = molecular target: Glutathione peroxidase 1 (Homo sapiens) (UniProt P07203); assay: Primary qHTS Assay for Inhibitors of Recombinant Selenoprotein Glutathione Peroxidase 1 (GPX1) (AID 1845191); further: nearly all actives have a fitted effect of over 65% in size; further: potency means the concentration at half of the fitted maximal effect
Chain of Glutathione peroxidase 1 (Homo sapiens) (P07203 whole entry, looked up): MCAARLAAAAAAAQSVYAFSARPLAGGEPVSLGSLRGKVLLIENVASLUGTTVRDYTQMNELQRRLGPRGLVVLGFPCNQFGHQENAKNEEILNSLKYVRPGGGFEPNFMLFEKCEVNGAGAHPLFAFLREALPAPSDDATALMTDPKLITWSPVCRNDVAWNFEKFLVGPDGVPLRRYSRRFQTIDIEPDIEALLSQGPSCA
Summary of the method: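 GR-coupled readout: NADPH consumption tracked by fluorescence, ex 340/em 450 nm, at t=0 and after 15 min at RT. Final mix 10 nM GPX1, 1 mM GSH, 0.5 mM CHP, 0.5 mM NADPH, 100 nM GR, 0.01% BSA, following 30 min enzyme–compound preincubation.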

[2] = molecular target: Phospholipid hydroperoxide glutathione peroxidase GPX4 (Homo sapiens) (UniProt P36969); assay: Primary qHTS Assay for Inhibitors of Recombinant Selenoprotein Glutathione Peroxidase 4 (GPX4) (AID 1845192); further: nearly all actives have a fitted effect of over 65% in size
Chain of Phospholipid hydroperoxide glutathione peroxidase GPX4 (Homo sapiens) (P36969 whole entry, looked up): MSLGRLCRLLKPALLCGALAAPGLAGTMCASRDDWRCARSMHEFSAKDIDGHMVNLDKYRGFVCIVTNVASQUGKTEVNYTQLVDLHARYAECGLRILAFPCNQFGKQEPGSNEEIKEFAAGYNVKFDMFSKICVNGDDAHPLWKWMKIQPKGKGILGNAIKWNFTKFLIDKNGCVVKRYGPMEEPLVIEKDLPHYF
Summary of the method: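 Steps: GPX4 plus compound, 30 min RT; add GR/GSH/NADPH master mix; start with cumene hydroperoxide; read 340/450 nm fluorescence at 0 and 15 min. Finals were 200 nM GPX4, 1 mM GSH, 0.5 mM CHP, 0.5 mM NADPH, 100 nM GR.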

[3] = Quantitative High-Throughput drug screen in 47 multiple myeloma cell lines against the NCATS MIPE library collection: FR4_PLB cell viability assay (AID 1918924; further: nearly all actives have a fitted effect of over 35% in size; further: potency means the concentration at half of the fitted maximal effect)
Summary of the method: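 We plated 500 myeloma cells per well, pinned in MIPE 4.0 compounds, and incubated for 48 hours at 37C. ATP was then quantified with CellTiter-Glo, with DMSO and media-only wells defining 100% and 0%.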

[4] = molecular target: Luciferin 4-monooxygenase (Photinus pyralis) (UniProt P08659); assay: Primary firefly luciferase (FLuc) qHTS assay for identification of artifact compounds. (AID 1845220); further: series mostly up to about 54 µM; nearly all actives have a fitted effect of over 60% in size
Summary of the method: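 D-luciferin and ATP (10 uM each, final) in Tris acetate buffer pH 7.6 were incubated with compounds for 15 min at room temperature. The reaction was started with 10 nM Photinus pyralis luciferase and luminescence read after 5 min. Percent inhibition was fitted to a 4-parameter Hill equation.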

[5] = test system: Nanoluciferase (engineered Oplophorus gracilirostris luciferase); assay: Primary Nanoluciferase (NLuc) qHTS assay for identification of artifact compounds. (AID 1845222); further: series mostly up to about 54 µM
Summary of the method: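 Diluted conditioned medium from NLuc-expressing S16 cells treated with compounds for 15 min at room temperature, then Nano-Glo substrate added; luminescence read after 5 min. Percent inhibition versus no-enzyme and DMSO controls fitted to 4-parameter Hill equation.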

[6] = Primary redox qHTS assay for identification of artifact compounds. (AID 1845223)
Summary of the method: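 Redox-cycling detection via DTT (250 uM final) oxidation coupled to Amplex Red (25 uM)/HRP (250 mU/mL) in HBSS. 15 min preincubation plus 30 min after DTT, room temperature. Ex/Em 525/598 nm; 4-parameter Hill fit against DMSO and 10 uM DA3003.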

[7] = Primary fluorescence-based thiol-reactive (MSTI) qHTS assay for identification of artifact compounds. (AID 1845221);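 further: series mostly up to about 54 µM; thiol-reactive compounds lower the probe fluorescence signal; nearly all actives have a fitted effect of over 65% in size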
Summary of the method: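 Curve-fitted percent inhibition (4-parameter Hill) derived from fluorescence, Ex 525/Em 598 nm, scaled with Acetyl-MSTI and MSTI; 1 h incubation at room temperature.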

Row | Compound | Potency [1] | Potency [2] | Potency [3] | Potency [4] | outcome [5] | outcome [6] | Potency [7]
1 | CCCn1c(=O)c2[nH]c(C34CC5CC3C[C@@H](C5)C4)nc2n(CCC)c1=O | inactive | inactive | inactive |  |  |  | 
2 | COc1ccc([C@@H]2CC(=O)c3c(O)cc(O[C@@H]4O[C@H](CO[C@@H]5O[C@@H](C)[C@H](O)[C@@H](O)[C@@H]5O)[C@@H](O)[C@H](O)[C@@H]4O)cc3O2)cc1O | inactive | inactive | inactive |  |  |  | 
3 | CC(C)OC(=O)C1=CN(C(=O)c2ccc(F)c(F)c2)CC(C)(C)c2c1[nH]c1ccccc21 | inactive | inactive | inactive | inactive | inactive | inactive | 
4 | CCOC(=O)C1=C[C@]2(CC)CCCN3CCc4c(n1c1ccccc41)[C@@H]32 | 12.8 µM (active) | inactive | 20.9 µM (active) |  |  |  | 
5 | Cc1cc(SCc2sc(-c3ccc(C(F)(F)F)cc3)nc2C)ccc1OCC(=O)O | 20.2 µM (active) and inactive | inactive | inactive |  | inactive | inactive | inactive
6 | Fc1ccc(Cl)cc1-c1nc(Nc2ccncc2)c2nccnc2n1 | inactive | inactive | inactive |  |  |  | 
7 | OC(CN1CCC(Cc2ccc(F)cc2)CC1)c1ccc(Cl)cc1 (configuration not stated) | inactive | inactive | inactive |  |  |  | 
8 | CCc1cc(Nc2nccc(-c3c(-c4ccc(OC)c(C(=O)Nc5c(F)cccc5F)c4)nc4ccccn34)n2)c(OC)cc1N1CCC(N2CCN(S(C)(=O)=O)CC2)CC1 | inactive | inactive | 20.9 µM (active) | inactive | inactive | inactive | 
9 | CC1(C)CNc2cc(NC(=O)c3cccnc3NCc3ccncc3)ccc21 | inactive | inactive |  |  | inactive | inactive | 
